# Results as given in PubChem BioAssay (NCATS).
# “And” between values parts separate entries of the source, which are not always exact repeats. Equal values may be shown once. Inconclusive results are not listed. The source made the active and inactive calls. Calls come from the whole dose curve; as a rule, active = well fitted inhibition curve with a large enough effect; inconclusive = small, poorly fitted or top-dose-only effect; inactive = flat fitted curve, though single readings scatter.
# Assay: Primary qHTS for inhibitors of nuclear receptor binding SET domain protein 2 (NSD2) in an isogenic RCH-ACV NSD2 p.E1099K mutant (9B) (AID 1645876); note: nearly all actives have a fitted effect of over 70% in size
# Details: RCH-ACV (leukaemia line) NSD2 E1099K (9B) viability, CellTiter-Glo, 72 h; series mostly up to 44.9 µM; activity change, negative = viability loss: at the top concentration
# % is set by controls: 0 for no effect and ±100 for the full control effect; potency is the fitted concentration of half-maximal effect.
SMILES,"activity change, negative = viability loss",outcome,Potency
COC(=O)c1ccnc(-c2cc(C(=O)NCCc3ccccc3)ccn2)c1,-2.2% (inactive),,
CC1OC(O[C@H]2CC[C@@]3(C)C(CC[C@]4(C)C3CC=C3C5CC(C)(C)CC[C@]5(C(=O)OC5OC(CO)C(OC6OC(COC7OCC(O)C(O)C7O)C(O)C(O)C6O)C(O)C5O)CC[C@]34C)C2(C)C)C(O)C(O)C1OC1OCC(OC2OCC(O)C(O)C2O)C(O)C1O (some centres not stated),,inactive [at 9.23 µM],
CC1=C(CO)C(=O)O[C@@H]([C@@H](C)[C@H]2CC[C@H]3[C@@H]4C[C@H]5O[C@]56[C@@H](O)C=CC(=O)[C@]6(C)[C@H]4CC[C@]23C)C1,,,448 nM (active) and 263 nM (active)
COc1cccc2cc3c(c(O[C@@H]4O[C@H](CO[C@@H]5O[C@H](CO)[C@@H](O)[C@H](O)[C@H]5O)[C@@H](O)[C@H](O)[C@H]4O)c12)C(C)OC3=O (some centres not stated),-11.6% [at 17.3 µM] (inactive),,
CC1(C)CC[C@]2(C(=O)O[C@@H]3O[C@H](CO)[C@@H](O)[C@H](O)[C@H]3O)CC[C@]3(C)C(=CCC4[C@@]5(C)CC[C@H](O[C@@H]6O[C@H](C(=O)O)[C@@H](O)[C@H](O)[C@H]6O)[C@@](C)(CO)C5CC[C@]43C)C2C1 (some centres not stated),3.1% [at 9.23 µM] (inactive),,
Cc1ccc(S(=O)(=O)Cc2nc(-c3ccc(C(=O)NCc4cccnc4)cc3)oc2C)cc1,,,13.2 nM (active)
CC[C@]12C=CCN3CC[C@@]4(c5cc([C@@]6(C(=O)OC)C[C@H]7C[C@@H](C(C)(F)F)CN(Cc8c6[nH]c6ccccc86)C7)c(OC)cc5N(C)[C@H]4[C@@](O)(C(=O)OC)[C@@H]1OC(C)=O)[C@@H]32,,,139 nM (active)
